PPC-1+TRAIL kill = compounds killing PPC-1 cancer cells with TRAIL present, primary screen, TRAIL potentiator project, ATPLite luminescence, uHTS. PPC-1 cells + TRAIL, ATPLite viability luminescence. cell killing (% activity), % at 4 µM or 5 µM. 220,000 tested, 0.41% active;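 active = cell killing above 50% in the first pass at 4 µM, then a duplicate retest at 5 µM averaging 50% or more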
SENP7 block = SENP7 protease inhibitors, primary screen, biochemical, luminescence, uHTS | recombinant SENP7, Z-RLRGG-aminoluciferin luminescence, 40 min | AID 434973, 2010 | 330,000 tested, 1.5% active | inhibition, % at 5 µM | Sentrin-specific protease 7 (Homo sapiens), Q9BQF6;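 active = inhibition above about 50% at the single test dose, limit read from the data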
SENP8 block-1 = human SENP8 protease inhibitors, primary screen, biochemical, fluorescence, Nedd8 protein substrate, uHTS. inhibition, % at 20 µM. AID 602440, 2012. recombinant SENP8. 360,000 tested, 0.64% active; in the data active = inhibition mostly above about 40%, no sharp cut-off; inactive = mostly below about 27%
Target sequence (Q96LD8 whole entry, looked up): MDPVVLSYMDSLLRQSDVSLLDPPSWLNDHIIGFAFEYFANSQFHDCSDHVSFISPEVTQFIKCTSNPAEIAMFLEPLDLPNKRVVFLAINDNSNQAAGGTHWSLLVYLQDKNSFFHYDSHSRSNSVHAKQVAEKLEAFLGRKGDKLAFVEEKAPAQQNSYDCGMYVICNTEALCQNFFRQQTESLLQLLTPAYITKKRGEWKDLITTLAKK
SENP6 inh = SENP6 protease inhibitors, primary screen, biochemical, luminescence, uHTS. Sentrin-specific protease 6 (Homo sapiens), Q9GZR1. Recombinant SENP6 catalytic domain, aminoluciferin luminescence. inhibition, % at 10 µM. 330,000 tested, 1.8% active. AID 2599, 2010;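 active = inhibition above about 50% at the single tested dose, limit read from the data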
Target sequence (Q9GZR1 628-1112 limits assumed): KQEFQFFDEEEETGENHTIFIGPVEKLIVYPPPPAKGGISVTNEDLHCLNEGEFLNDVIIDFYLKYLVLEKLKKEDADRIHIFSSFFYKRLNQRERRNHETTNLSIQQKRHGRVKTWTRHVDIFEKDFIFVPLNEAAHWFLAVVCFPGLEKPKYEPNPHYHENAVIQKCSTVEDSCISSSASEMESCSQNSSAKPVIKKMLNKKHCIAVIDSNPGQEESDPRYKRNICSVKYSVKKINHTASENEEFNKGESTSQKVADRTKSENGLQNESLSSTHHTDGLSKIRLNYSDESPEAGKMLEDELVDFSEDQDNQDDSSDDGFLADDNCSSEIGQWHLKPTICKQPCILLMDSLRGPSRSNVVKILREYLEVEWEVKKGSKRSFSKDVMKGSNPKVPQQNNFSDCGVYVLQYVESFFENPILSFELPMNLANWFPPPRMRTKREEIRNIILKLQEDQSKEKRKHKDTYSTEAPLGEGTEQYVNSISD
C8 TRAIL sens = viability loss with TRAIL in NB7+C8 cells, primary screen, TRAIL sensitizer project, cell-based, ATPlite luminescence; inhibition (viability loss, TRAIL sensitization), % at 10 µM; AID 624354, 2012; 360,000 tested, 1% active;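 active = compounds causing at least 50% loss of cell viability in the single-dose screen, relative to plate controls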
SENP8 block-2 = SENP8 protease inhibitors, primary screen, biochemical, luminescence. Sentrin-specific protease 8 (Homo sapiens), Q96LD8. AID 2540, 2010. purified SENP8, Z-RLRGG-aminoluciferin cleavage. 330,000 tested, 1.2% active. inhibition, % at 10 µM; in the data active = inhibition above about 50%
SENP8 conf = SENP8 protease inhibitors, retest, confirmation, biochemical, luminescence, single concentration. shares compounds with SENP7 block. Recombinant SENP8, Z-RLRGG-aminoluciferin luminescence, 60 min. inhibition, % at 12.5 µM. 6,200 tested, 40% active. AID 488912, 2010;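 active = mean inhibition across replicates above about 50%, limit read from the data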
SENP6 confirm = SENP6 protease inhibitors, confirmation, biochemical, luminescence, single concentration. AID 488915, 2010. recombinant SENP6, Z-RLRGG-aminoluciferin luminescence. inhibition, % at 12.5 µM. 6,200 tested, 58% active. shares compounds with SENP7 block
SENP7 confirm = SENP7 protease inhibitors, retest, confirmation, biochemical, luminescence, single concentration; recombinant SENP7, Z-RLRGG-aminoluciferin luminescence, 40 min; inhibition, % at 12.5 µM; AID 488917, 2010; 6,200 tested, 69% active; shares compounds with SENP7 block
Casp3 SENP sel = caspase-3 protease inhibitors, confirmation, selectivity assay for SENP inhibitor project, biochemical, single concentration | shares compounds with SENP7 block | purified caspase-3, Z-DEVD-aminoluciferin luminescence, 60 min | inhibition, % at 12.5 µM | 6,200 tested, 60% active;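 active = mean inhibition above about 50%, limit read from the data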
Luc interf = luminescence interference (SENP counter-screen); 6,200 tested, 39% active; Pre-incubated SENP8/Z-RLRGG-aminoluciferin, luciferase luminescence interference; inhibition, % at 12.5 µM; shares compounds with SENP7 block;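 active = mean inhibition above about 50% when retested at one dose, limit read from the data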
Each line names hits and unclear results; the compound was inactive in the other large screens (follow-up assays come after a bar, where shown). Sampled rows, rich in hits. Any-hit rate of the full collection: about 3%.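 Rule for the calls, unless noted: active = mean inhibition above about 50% in the one-dose retest (limit read from the data); inactive = the rest.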

O=C1CCC[C@@H]2C=C[C@H](c3ccc(Br)cc3)[C@H]3CCN1[C@@H]32	none (no result: PPC-1+TRAIL kill, SENP7 block, SENP6 inh, SENP8 block-2)
CCOc1ccc(C(=O)NCCc2ccccc2)cc1	SENP7 block 55.7, SENP6 inh 64.2, SENP8 block-2 51.8 | SENP8 conf 59.3 | SENP6 confirm 59.6 | SENP7 confirm 82.0 | Casp3 SENP sel 80.3 | Luc interf inactive
COCCCn1c(=O)c2sccc2n2c(CCCC(=O)NCc3ccc(F)cc3)nnc12	none (no result: PPC-1+TRAIL kill)
COc1cccc(/C=C/c2ccc3cccc(O)c3n2)c1	SENP7 block 91.8, SENP6 inh 92.8, SENP8 block-2 88.6 (no result: PPC-1+TRAIL kill) | SENP8 conf 91.9 | SENP6 confirm 95.0 | SENP7 confirm 102.4 | Casp3 SENP sel 89.7 | Luc interf 65.5
O=C(CCN1C(=O)/C(=C/c2ccccc2)SC1=S)NC1CCS(=O)(=O)C1 (stereo unspecified)	none (no result: PPC-1+TRAIL kill)
Fc1ccc(NC(=S)Nc2cccc3ccccc23)cc1F	SENP6 inh 62 (no result: PPC-1+TRAIL kill) | SENP8 conf inactive | SENP6 confirm inactive | SENP7 confirm inactive | Casp3 SENP sel inactive | Luc interf inactive
CCOC(=O)c1ccccc1NC(=O)COC(=O)CCNS(=O)(=O)c1cccs1	none (no result: PPC-1+TRAIL kill)
CC(=O)/C(=N/Nc1ccc(Br)cc1)N1CCCc2ccccc21	none
CN(C)c1ccc(-c2nnc(-c3ccccc3F)o2)cc1	SENP7 block 84.6, SENP6 inh 87.3, SENP8 block-2 77.3 (no result: PPC-1+TRAIL kill) | SENP8 conf inactive | SENP6 confirm 66.6 | SENP7 confirm 74.5 | Casp3 SENP sel 78.6 | Luc interf inactive
O=[N+]([O-])c1cc(S(=O)(=O)N2CCOCC2)ccc1OCc1ccccc1C(F)(F)F	none (no result: PPC-1+TRAIL kill)
C=CCn1c(C)cc(C(=O)COC(=O)COc2ccccc2C#N)c1C	none
CCN1CCc2c(sc(NC(=S)NC(=O)c3ccccc3)c2C#N)C1	SENP6 inh 56 | SENP8 conf inactive | SENP6 confirm inactive | SENP7 confirm inactive | Casp3 SENP sel inactive | Luc interf inactive
O=C(Cc1cccs1)NNC(=S)NCc1ccco1	none
O=C(COC(=O)c1ccc2ccccc2c1)NCc1ccccc1	none (no result: PPC-1+TRAIL kill, SENP7 block, SENP6 inh, SENP8 block-2)
Brc1ccc(-c2nnc(-c3ccc4c(c3)OCO4)o2)o1	SENP7 block 61.2 | SENP8 conf inactive | SENP6 confirm inactive | SENP7 confirm inactive | Casp3 SENP sel inactive | Luc interf inactive
N#Cc1c(C(F)(F)F)cc(-c2ccc(Cl)cc2)[nH]c1=O	SENP6 inh 51.5, SENP8 block-2 68.8 | SENP8 conf inactive | SENP6 confirm inactive | SENP7 confirm inactive | Casp3 SENP sel inactive | Luc interf inactive
Cc1ccc(NC(=O)c2cc3cccc([N+](=O)[O-])c3[nH]2)cc1	SENP7 block 88.7, SENP6 inh 70.8, SENP8 block-2 56.3 | SENP8 conf 57.4 | SENP6 confirm 63.3 | SENP7 confirm 96.1 | Casp3 SENP sel 66.2 | Luc interf 55.3
CCOc1ccc(OCCn2nnc3ccccc3c2=O)cc1	SENP7 block 67, SENP6 inh 69, SENP8 block-2 58 | SENP8 conf inactive | SENP6 confirm 60 | SENP7 confirm 89 | Casp3 SENP sel 81 | Luc interf 50
CC(=O)N1CCN(Cc2nc3cc(Cl)ccc3c(=O)[nH]2)CC1	none
CC1CCN(c2ccc(-c3cccc(NC(=O)c4ccco4)c3)nn2)CC1	SENP7 block 73.6, SENP6 inh 79.4, C8 TRAIL sens 86.3, SENP8 block-2 59.3 (no result: PPC-1+TRAIL kill) | SENP8 conf 66.4 | SENP6 confirm 69.4 | SENP7 confirm 88.0 | Casp3 SENP sel 66.3 | Luc interf inactive
CC1=C(C(N)=O)C(c2ccccc2)n2nc(-c3ccncc3)nc2N1 (stereo unspecified)	none
COC(=O)c1nc2n(n1)C(c1ccccc1OC)C1=C(CCCC1=O)N2 (stereo unspecified)	none
Cc1c(C(=O)O)cccc1-c1ccc(/C=C2\SC(=O)NC2=O)o1	SENP7 block 91, SENP6 inh 98, SENP8 block-2 98 (no result: PPC-1+TRAIL kill) | SENP8 conf 99 | SENP6 confirm 100 | SENP7 confirm 103 | Casp3 SENP sel 97 | Luc interf 97
CCC(C(=O)N1CCOCC1)n1nc(C)c2sc3ccccc3c2c1=O (stereo unspecified)	none (no result: PPC-1+TRAIL kill)
CCCn1c(=O)n(C)c(=O)c2c(SCC(=O)NCC(c3ccccc3)N(C)C)nc(CC(C)C)nc21 (stereo unspecified)	none (no result: PPC-1+TRAIL kill)
CC(C)N(C(=O)[C@H]1C[C@H](CC(=O)NCCCn2ccnc2)C(=O)N2CCc3c([nH]c4cc(CCC(=O)N(C)C)ccc34)[C@]12C)C(C)C	none (no result: PPC-1+TRAIL kill, SENP6 inh, SENP8 block-2)
CC(=O)c1cc2c(=O)c3cc(C)ccc3oc2nc1C	SENP7 block 64, SENP6 inh 75, SENP8 block-2 64 | SENP8 conf inactive | SENP6 confirm inactive | SENP7 confirm inactive | Casp3 SENP sel 56 | Luc interf inactive
COc1ccc(NC(=O)Nc2ccc(N(C)C)cc2)cc1	SENP7 block 76.9, SENP6 inh 80.7 | SENP8 conf inactive | SENP6 confirm 69.9 | SENP7 confirm 89.9 | Casp3 SENP sel 85.3 | Luc interf inactive
COc1ccc(Cl)cc1NC(=O)Nc1ccccc1SC	none
CCc1ccc(N(CC(=O)N2CCOCC2)S(C)(=O)=O)cc1	none (no result: PPC-1+TRAIL kill)
CN=C1S/C(=C\c2ccc(O)c(Br)c2)C(=O)N1C	SENP7 block 100, SENP6 inh 97, SENP8 block-2 97 (no result: PPC-1+TRAIL kill) | SENP8 conf 99 | SENP6 confirm 100 | SENP7 confirm 102 | Casp3 SENP sel 98 | Luc interf 80
CS(=O)(=O)c1ccc2nc(NC(=O)c3ccccc3)sc2c1	SENP7 block 88.0, SENP6 inh 88.4, SENP8 block-2 78.4 (no result: PPC-1+TRAIL kill) | SENP8 conf inactive | SENP6 confirm 80.5 | SENP7 confirm 94.2 | Casp3 SENP sel 87.8 | Luc interf inactive
O=C(Nc1ccccc1C(F)(F)F)C1CCN(C(=O)Cc2ccccc2)CC1	none (no result: PPC-1+TRAIL kill)

Source: PubChem BioAssay (Sanford-Burnham Center for Chemical Genomics)
